This passage reports outcome and AC50 results from PubChem BioAssay (EPA / NIEHS).

The target in assay [1] is Nucleoli Translocation, AR (gene 367) (UniProt P10275). The experiment in a line: UPITT_HCI_U2OS_AR_TIF2_Nucleoli_Antagonist: University of Pittsburgh U2OS Androgen Receptor-Transcriptional Intermediary Factor 2 (AR-TIF2) Antagonism High Content Imaging Assay for Nucleoli Translocation (AID 2283997; active = hit-call score of the fitted dose curve at least 0.9, where 1 is the maximum). In outline: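 U2OS cells expressing RFP-tagged human AR and GFP-tagged TIF2 were imaged by high-content fluorescence microscopy for red AR signal in the nucleolar region. Compounds were screened at 20 uM final (0.2% DMSO), with activity fitted relative to DHT as baseline.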
Sequence of Nucleoli Translocation, AR (gene 367) (P10275 whole entry, looked up): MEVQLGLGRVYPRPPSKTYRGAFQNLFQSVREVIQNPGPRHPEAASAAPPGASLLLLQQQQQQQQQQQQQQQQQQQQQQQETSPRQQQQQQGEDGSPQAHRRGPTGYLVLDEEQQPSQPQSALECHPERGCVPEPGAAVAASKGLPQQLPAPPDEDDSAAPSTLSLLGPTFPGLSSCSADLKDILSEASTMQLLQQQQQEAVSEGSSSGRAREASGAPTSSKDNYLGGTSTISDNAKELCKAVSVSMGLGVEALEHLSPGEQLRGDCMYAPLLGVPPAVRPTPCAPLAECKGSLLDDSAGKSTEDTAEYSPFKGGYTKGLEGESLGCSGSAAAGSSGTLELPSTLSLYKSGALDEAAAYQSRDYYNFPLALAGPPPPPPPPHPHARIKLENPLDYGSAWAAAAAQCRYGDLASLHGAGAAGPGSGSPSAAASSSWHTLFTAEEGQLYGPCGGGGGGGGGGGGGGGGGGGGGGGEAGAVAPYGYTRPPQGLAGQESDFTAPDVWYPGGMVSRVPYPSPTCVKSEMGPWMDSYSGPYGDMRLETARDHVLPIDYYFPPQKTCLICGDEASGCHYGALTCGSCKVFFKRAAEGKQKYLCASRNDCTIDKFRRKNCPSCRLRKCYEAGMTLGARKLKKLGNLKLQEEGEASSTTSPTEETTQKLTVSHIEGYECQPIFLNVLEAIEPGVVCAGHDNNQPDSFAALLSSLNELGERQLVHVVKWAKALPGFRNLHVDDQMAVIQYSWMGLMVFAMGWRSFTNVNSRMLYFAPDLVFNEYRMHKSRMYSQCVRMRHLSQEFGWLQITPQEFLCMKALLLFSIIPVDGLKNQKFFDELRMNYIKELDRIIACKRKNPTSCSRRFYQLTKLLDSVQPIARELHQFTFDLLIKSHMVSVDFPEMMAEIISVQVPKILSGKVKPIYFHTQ

For assay [2] the target is unchanged. The experiment in a line: UPITT_HCI_U2OS_AR_TIF2_Nucleoli_Agonist: University of Pittsburgh U2OS Androgen Receptor-Transcriptional Intermediary Factor 2 (AR-TIF2) Agonism High Content Imaging Assay for Nucleoli Translocation (AID 2283998; active = hit-call score of the fitted dose curve at least 0.9, where 1 is the maximum). In outline: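 Nucleolar translocation of AR-RFP, with TIF2-GFP coexpressed in human osteosarcoma U2OS, imaged by high-content fluorescence. Compounds tested singly at 20 uM final, confirmed in triplicate, then titrated 0.195–50 uM final; gain-of-signal relative to DMSO.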

Assay [3] deals with Ratio of Nucleoli Translocation and Cytoplasm, AR (gene 367) (UniProt P10275). The assay can be described thus: UPITT_HCI_U2OS_AR_TIF2_Nucleoli_Cytoplasm_Ratio_Antagonist: University of Pittsburgh U2OS Androgen Receptor-Transcriptional Intermediary Factor 2 (AR-TIF2) Antagonism High Content Imaging Assay for Ratio of Nucleoli Translocation and Cytoplasm (AID 2283999; active = hit-call score of the fitted dose curve at least 0.9, where 1 is the maximum;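 note: antagonists lower the DHT-driven ratio of nucleolar to cytoplasmic red signal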). In short, it runs like this:
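Human osteosarcoma U2OS line, AR fused to RFP, coactivator TIF2 fused to GFP. Cpds 20 uM final, 0.2% DMSO (screen); 0.195–50 uM final, 0.5% DMSO (CRC). Endpoint: nucleoli/cytoplasm red signal ratio, DHT as baseline, loss-of-signal antagonist mode.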

For assay [4] the target is unchanged. The experiment in a line: UPITT_HCI_U2OS_AR_TIF2_Nucleoli_Cytoplasm_Ratio_Agonist: University of Pittsburgh U2OS Androgen Receptor-Transcriptional Intermediary Factor 2 (AR-TIF2) Agonism High Content Imaging Assay for Ratio of Nucleoli Translocation and Cytoplasm (AID 2284000; active = hit-call score of the fitted dose curve at least 0.9, where 1 is the maximum;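 note: hits raise the red nucleolar to cytoplasm ratio above vehicle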). In short, it runs like this: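 U2OS cells expressing RFP-tagged human AR and GFP-tagged TIF2 were imaged by high-content fluorescence microscopy. The endpoint is the ratio of nucleolar to cytoplasmic red fluorescence, fitted for gain of signal relative to DMSO. Concentration-response spanned 0.195 to 50 uM final (0.5% DMSO).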

A short description of assay [5]: CCTE_Harrill_HTTr_Viability_MCF7: CCTE's 6-hour Cell Viability Assessment for the High-Throughput Transcriptomics (HTTr) Platform, in MCF-7 cells cultured in DMEM + 10% fetal bovine serum, Harrill Lab (AID 2284010). In short, it runs like this:
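Cells were dosed with chemicals in an eight-point dilution series, imaged 6 hours later for propidium iodide uptake, and the endpoint was analyzed by bidirectional fitting against DMSO as negative control.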

Assay [6] has as its system DIO1 (gene 1733). The assay can be described thus: CCTE_GLTED_hDIO1: CCTE's human Deiodinase 1 (DIO1) Inhibition Assay, Great Lakes Toxicology and Ecology Division (GLTED) Lab (AID 2283987; active = hit-call score of the fitted dose curve at least 0.9, where 1 is the maximum;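 note: isolated human DIO1 enzyme in a cell-free setup rather than cells; enzyme activity read as free iodide liberated from substrate via Sandell-Kolthoff colorimetry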). In short, it runs like this: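 Inhibition read as reduced iodide release: after 3 h of human DIO1 with chemical, free iodide is quantified colorimetrically (Sandell-Kolthoff cerium/arsenic reaction). Triplicate plates, DMSO baseline.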

Assay [7] is described as follows: CCTE_Simmons_MITO_max_resp_rate: CCTE's HepG2 Seahorse XF Respirometric Screening Assay at Maximal Respiratory State [uncoupled], Simmons Lab (AID 2284002). The note with it: actives raise or lower the signal. In outline:
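Maximal (FCCP-uncoupled) respiration rate in HepG2, from Seahorse kinetic OCR over 72 min at 6 min cycles. Compounds at 125 nM–100 uM final, 7 points, three biological replicates; both directions fit relative to DMSO.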

The nature of assay [8]: CCTE_Simmons_MITO_inhib_resp_rate: CCTE's HepG2 Seahorse XF Respirometric Screening Assay at Inhibited Respiratory State [full ETC block], Simmons Lab (AID 2284006). The conditions noted are these: actives raise or lower the signal. In outline:
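Compound injected onto HepG2 cells (125 nM–100 uM final, 7 points); FCCP then rotenone/antimycin A added. Oxygen consumption read every 6 min (3 min mix, 3 min measure) for 72 min. Inhibited-state OCR fitted against DMSO.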

The nature of assay [9]: CCTE_Simmons_MITO_viability: CellTiter-Glo Viability Assessment for CCTE's HepG2 Seahorse XF Respirometric Screening Assay [post-hoc], Simmons Lab (AID 2284007; active = hit-call score of the fitted dose curve at least 0.9, where 1 is the maximum;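 for AC50: cells exposed to chemical for 90 min before the ATP read; actives lower ATP signal relative to DMSO baseline meaning reduced viability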). In outline: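 After the Seahorse oxygen-consumption sequence (basal, FCCP, rotenone/antimycin A; 72 min total), HepG2 viability was scored as ATP content by bioluminescence. Chemicals ran at seven concentrations up to 100 uM final for 90 min.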
On the technique in general: In ATP-based viability assays light output follows the ATP content of the culture.

Assay [10] is described as follows: CCTE_Simmons_MITO_basal_resp_rate: CCTE's HepG2 Seahorse XF Respirometric Screening Assay at Basal Respiratory State, Simmons Lab (AID 2284001). The conditions noted are these: actives raise or lower the signal. In outline: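 HepG2 cells were given test chemicals at 7 concentrations, 125 nM to 100 uM final, and oxygen consumption rate was read every 6 min (3 min mix, 3 min measure) over 72 min. Basal-phase OCR was fitted bidirectionally against DMSO.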

Assay [11] in a line: CCTE_Shafer_MEA_acute_spike_number: CCTE's Neural Acute Assay for Total Number of Spikes, Shafer Lab (AID 2284008).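 For AC50: curve fitted for decrease in spike count so AC50 reflects inhibitors.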 In short, it runs like this:
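Total spike count from 40 min recordings before and during compound exposure (0.03-40 uM), given as per-well percent change. Cortical cultures from rat, DIV 13 or 15, 37 C; adaptive detection threshold 8x rms noise.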

Assay [12] can be described thus: CCTE_Shafer_MEA_acute_firing_rate_mean: CCTE's Neural Acute Assay for Mean Firing Rate, Shafer Lab (AID 2284009).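 Note: analyzed for loss of signal so actives lower firing rate relative to DMSO.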 In outline: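 Read-out: well-mean spike rate (spikes/recording length/electrodes), % change from 40 min pre-dose baseline to 40 min with compound. Rat cortical cultures, DIV 13 or 15, 37 C; 0.03-40 uM; DMSO as negative control.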

Results filed as inconclusive are left out. Calls of active or inactive are those of the source. Rule for the calls, unless noted: active = hit-call score of the fitted dose curve at least 0.9, where 1 is the maximum; inactive = score below 0.9.

Sequence of Ratio of Nucleoli Translocation and Cytoplasm, AR (gene 367) (P10275 whole entry, looked up, the tested form may be a part): as the sequence (P10275 whole entry, looked up) above

For `Cc1ccc(C(C)C)cc1`, the molecule was classed as inactive in assay [1], in assay [2], in [3], in assay [4] and in assay [5].

The AC50 is the concentration at which the activity in the assay is half-maximal. On to `CCCCCCCCCCCC[N+](C)(C)C`, for which the concentration at half-maximal activity (AC50) in assay [6] is 83.2 µM (active); in assay [7], 37.8 µM (active). The result in assay [8], in assay [9] and in assay [5] was inactive.

Turning to `O=C(Nc1ccc(Cl)cc1)Nc1ccc(Cl)c(Cl)c1`, in assay [1], the AC50 is 5.24 µM (active). In addition, the result in [3], in [4] and in [5] was inactive.

In the case of `CC/C(=C(/CC)c1ccc(O)cc1)c1ccc(O)cc1`, the half-maximal activity concentration (AC50) in assay [10] is 8.17 µM (active); in [7], 11.3 µM (active); in assay [8] it was 6.72 µM (active); in [9], 12 µM (active); in assay [11] it was 8.49 µM (active); in assay [12] it was 8.49 µM (active). Further, in assay [5], the result was inactive.

Consider `O=C1CCC(C2CCCCC2)CC1`, for which the molecule was called inactive in assay [10], in assay [7], in assay [8], in assay [9] and in [5].

In the case of `CCCCCCCCCC(=O)O`, the molecule was classed as inactive in [1], in [3], in [4], in assay [7], in assay [8] and in [9]. The outcome in assay [5] was inactive. The AC50 in [10] is 23.2 µM (active).

In the case of `CC(C)(C)c1cc(/C=C2\SC(N)=NC2=O)cc(C(C)(C)C)c1O`, the AC50 in assay [6] is 3.01 µM (active); in assay [11], 14.7 µM (active); in [12], 14.8 µM (active). In assay [5], the outcome was inactive.

As to `OC12N=C(c3ccccc3)SC1Cc1cc(Cl)ccc12` (stereo not given), the half-maximal activity concentration (AC50) in assay [6] is 21.1 µM (active); in assay [11], 6.83 µM (active); in assay [12], 6.86 µM (active). Besides, the result in assay [10], in assay [7], in assay [8], in [9] and in assay [5] was inactive.

With `O=c1c(-c2ccc(O)cc2)coc2cc(O)cc(O)c12`, the concentration at half-maximal activity (AC50) in assay [6] was 2.42 µM (active). In addition, the result in assay [1], in assay [2], in assay [3], in assay [4] and in [5] was inactive.

`CN(C)c1ccc(C(=C2C=CC(=[N+](C)C)C=C2)c2ccc(N(C)C)cc2)cc1`: the half-maximal activity concentration (AC50) in assay [1] is 0.262 µM (active); in assay [2] it was 14.6 µM (active); in assay [3], 2.66 µM (active); in assay [10], 50 µM (active); in assay [7], 41.6 µM (active); in assay [8] it was 61.6 µM (active). Besides, the concentration at half-maximal activity (AC50) in [9] was 21.4 µM (active); in assay [11], 0.416 µM (active); in assay [12], 0.406 µM (active); in assay [5] it was 14.4 µM (active). Moreover, the result in assay [4] was inactive.

Consider `COCC(C)OCC(C)OCC(C)O` (stereo not given), for which the result in assay [1], in assay [2], in assay [3], in [4] and in assay [5] was inactive.

With `Cc1c2ccccc2c(C)c2c1ccc1ccccc12`, the AC50 in assay [1] is 50 µM (active); in [10] it was 17.1 µM (active); in [7], 26.1 µM (active); in [9], 19.4 µM (active); in [11] it was 20 µM (active); in assay [12] it was 20 µM (active). For the same molecule, the molecule was classed as inactive in [2], in [3], in assay [4], in [8] and in assay [5].

Regarding `CCCCOC(=O)c1ccc(O)cc1`, the result in assay [1], in [2], in [3], in assay [4], in [8] and in [9] was inactive. In addition, the call in assay [11], in assay [12] and in [5] was inactive. In addition, the AC50 in assay [10] is 23.7 µM (active); in [7], 50 µM (active).

`CC(C)(C)c1csc(-c2cc3cc(OCc4ccccc4CC(=O)O)ccc3o2)n1`: the AC50 was 100 µM (active) in assay [6]; 4.24 µM (active) in assay [10]; 4.72 µM (active) in assay [7]; 4.67 µM (active) in assay [8]; 50 µM (active) in [9]. Also, the result in assay [5] was inactive.

For `OCCO`, the molecule was classed as inactive in assay [1], in [2], in assay [3], in assay [4] and in [5].

For the molecule `O=C1O[C@H]([C@@H](O)CO)C(O)=C1O`, the outcome in [11], in [12] and in assay [5] was inactive.

For the molecule `CN(C)C(=O)C1(N2CCCCC2)CCN(CC[C@@]2(c3ccc(Cl)c(Cl)c3)CN(C(=O)c3ccccc3)CCO2)CC1`, the call in [10], in assay [7], in assay [8] and in assay [5] was inactive. Besides, the concentration at half-maximal activity (AC50) is 3.26 µM (active) in assay [11] and 3.28 µM (active) in assay [12].

As to `Cc1oc2c(NC(=O)c3c(Cl)cccc3Cl)cccc2c1C(C)(C)O`, the result in [5] was inactive.

On to `CCCCCCCCCCCCO`, for which the molecule was classed as inactive in [11], in [12] and in assay [5].

In the case of `O=c1[nH]sc2ccccc12`, the AC50 in assay [11] was 0.0259 µM (active); in [12], 0.0286 µM (active). The result in [5] was inactive.

For the molecule `O=C(O)c1ccccc1-n1cc(C(=O)O)c(=O)c2cc(Nc3c(F)cc(F)cc3Cl)c(Cl)cc21`, the call in [11], in assay [12] and in assay [5] was inactive.

For the molecule `Cc1cn([C@H]2C[C@H](N=[N+]=[N-])[C@@H](CO)O2)c(=O)[nH]c1=O`, the outcome in assay [11], in assay [12] and in [5] was inactive.

Take `c1ccc2ccccc2c1`: the result in [5] was inactive.

In the case of `C[C@]12CC[C@@H]3c4ccc(O)cc4CC[C@H]3[C@@H]1CCC2=O`, the result in [5] was inactive.

As for `CCCCCc1ccc(N)cc1`, in assay [5], the result was inactive.

As to `O=C(O)Cc1cc(I)c(Oc2ccc(O)c(I)c2)c(I)c1`, the AC50 was 27 µM (active) in [10] and 50 µM (active) in assay [7]. The outcome in assay [8], in assay [9] and in [5] was inactive.

For the molecule `Cc1ccc2oc(CN(Cc3ccccc3)C(=O)Nc3c(F)cc(F)cc3F)c(-c3ccc(Cl)cc3)c2c1`, the outcome in [5] was inactive.

Take `CC1=CC(=O)/C(=C(/C)O)C(=O)O1`: the call in assay [11] and in assay [12] was inactive.

With `Cc1ncc(CO)c(CO)c1O`, the outcome in [5] was inactive.

Take `CC(O)CC(C)(C)O` (stereo not given): the molecule was called inactive in assay [11], in assay [12] and in [5].

As for `CCCCCCCCOc1ccc(C(=O)c2ccccc2)c(O)c1`, in assay [5], the outcome was inactive.

Turning to `CO[C@H]1/C=C/O[C@@]2(C)Oc3c(C)c(O)c4c(O)c(c(/C=N/N5CCN(C)CC5)c(O)c4c3C2=O)NC(=O)/C(C)=C\C=C\[C@H](C)[C@H](O)[C@@H](C)[C@@H](O)[C@@H](C)[C@H](OC(C)=O)[C@@H]1C`, the call in assay [11], in [12] and in [5] was inactive.

In the case of `c1ccc2n[nH]nc2c1`, the call in assay [11] and in assay [12] was inactive.

On to `CC[C@H](NC(=O)c1cc(F)ccc1NS(=O)(=O)c1cccc2cccnc12)c1ccccc1`, for which the outcome in assay [5] was inactive.
